# Data as given in article PMC7862700, “An all-to-all approach to the identification of sequence-specific readers for epigenetic DNA modifications on cytosine”.
# What was measured:
# Assay in all cases: DAPPL (digital affinity profiling via proximity ligation, sequencing); 10 mM Tris-HCl pH 7.5, 50 mM NaCl, 1 mM DTT, 4% glycerol, room temperature, 30 min; GST-TFs on glutathione beads, 16-mer random dsDNA library, 0.1% formaldehyde crosslink after washing; high values mean tight binding
# FLI1 = molecular target: T1, FLI1 (Homo sapiens, UniProt Q01543 1-452); settings: protein: recombinant; tags: N-terminal GST; dsDNA, one strand shown
# T1 sequence: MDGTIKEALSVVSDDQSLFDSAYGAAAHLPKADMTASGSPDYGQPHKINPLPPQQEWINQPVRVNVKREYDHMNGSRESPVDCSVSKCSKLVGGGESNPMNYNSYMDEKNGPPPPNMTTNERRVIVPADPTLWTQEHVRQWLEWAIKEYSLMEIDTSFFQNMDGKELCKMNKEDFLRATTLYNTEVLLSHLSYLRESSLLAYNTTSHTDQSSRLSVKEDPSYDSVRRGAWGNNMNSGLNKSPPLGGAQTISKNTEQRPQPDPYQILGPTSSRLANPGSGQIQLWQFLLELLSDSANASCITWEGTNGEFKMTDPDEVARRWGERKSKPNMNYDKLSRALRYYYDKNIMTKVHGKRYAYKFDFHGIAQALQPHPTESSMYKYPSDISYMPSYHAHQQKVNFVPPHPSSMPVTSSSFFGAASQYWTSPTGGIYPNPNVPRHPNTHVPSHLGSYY
# In short: (§1)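 Human transcription factors carrying a GST fusion were produced in yeast, bound to glutathione beads, tagged with DNA barcodes and pooled together with a tag-only sample. Each pool was held with 200 nmole of a random double-stranded 16-mer DNA library in Tris/NaCl/DTT/glycerol buffer for 30 min at room temperature, then washed, crosslinked in 0.1% formaldehyde, proximity-ligated with BsaI/T4 ligase (1 h, 37 °C), PCR-amplified and sequenced on an Illumina NextSeq500. Binding signal is the read frequency of each hexamer for a given factor divided by its frequency in the tag-only sample.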
# ELK1 = molecular target: T2, ELK1 (Homo sapiens, UniProt P19419 1-428); settings: protein: recombinant; tags: N-terminal GST; dsDNA, one strand shown
# T2 sequence: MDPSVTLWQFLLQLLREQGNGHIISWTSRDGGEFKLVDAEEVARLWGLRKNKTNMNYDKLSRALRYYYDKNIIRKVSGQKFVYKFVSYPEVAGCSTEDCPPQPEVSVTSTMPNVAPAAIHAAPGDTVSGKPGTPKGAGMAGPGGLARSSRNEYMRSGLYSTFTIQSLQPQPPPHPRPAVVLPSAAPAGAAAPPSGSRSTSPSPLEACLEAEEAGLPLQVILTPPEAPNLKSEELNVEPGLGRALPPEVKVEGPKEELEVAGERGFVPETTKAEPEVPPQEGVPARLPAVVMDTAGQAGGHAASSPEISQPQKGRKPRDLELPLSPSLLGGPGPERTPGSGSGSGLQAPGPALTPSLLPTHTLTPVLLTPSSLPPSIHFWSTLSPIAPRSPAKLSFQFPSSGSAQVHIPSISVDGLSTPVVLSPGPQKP
# In short: as §1
# GABPA = molecular target: T3, GABPA (Homo sapiens, UniProt Q06546 1-454); settings: protein: recombinant; tags: N-terminal GST; dsDNA, one strand shown
# T3 sequence: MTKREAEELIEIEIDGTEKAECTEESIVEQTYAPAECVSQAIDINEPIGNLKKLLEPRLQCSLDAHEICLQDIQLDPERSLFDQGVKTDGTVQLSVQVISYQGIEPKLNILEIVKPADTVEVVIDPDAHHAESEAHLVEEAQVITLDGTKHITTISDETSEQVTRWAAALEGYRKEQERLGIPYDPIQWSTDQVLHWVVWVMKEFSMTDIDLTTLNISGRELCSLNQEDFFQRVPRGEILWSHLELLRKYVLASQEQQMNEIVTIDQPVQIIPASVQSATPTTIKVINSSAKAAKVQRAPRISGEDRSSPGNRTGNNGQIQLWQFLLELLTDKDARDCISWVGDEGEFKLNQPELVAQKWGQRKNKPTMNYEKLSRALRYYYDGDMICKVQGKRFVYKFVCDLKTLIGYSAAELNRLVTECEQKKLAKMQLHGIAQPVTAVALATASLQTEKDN
# In short: as §1
# ERG = molecular target: T4, ERG (Homo sapiens, UniProt P11308 1-479); settings: protein: recombinant; tags: N-terminal GST; dsDNA, one strand shown
# T4 sequence: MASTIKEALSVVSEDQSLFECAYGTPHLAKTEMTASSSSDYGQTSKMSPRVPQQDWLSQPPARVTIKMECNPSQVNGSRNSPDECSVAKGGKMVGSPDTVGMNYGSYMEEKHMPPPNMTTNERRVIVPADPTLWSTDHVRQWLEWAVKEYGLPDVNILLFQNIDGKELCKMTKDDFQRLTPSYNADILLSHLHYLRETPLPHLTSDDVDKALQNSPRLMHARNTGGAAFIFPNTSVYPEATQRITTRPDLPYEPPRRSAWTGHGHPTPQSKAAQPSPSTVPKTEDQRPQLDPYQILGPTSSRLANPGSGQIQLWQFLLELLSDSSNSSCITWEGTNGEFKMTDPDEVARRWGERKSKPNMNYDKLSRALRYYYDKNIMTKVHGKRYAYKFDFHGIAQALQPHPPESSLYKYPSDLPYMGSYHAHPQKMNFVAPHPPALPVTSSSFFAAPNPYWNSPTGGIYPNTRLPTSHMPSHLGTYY
# In short: as §1
# ELF1 = ELF1 (Homo sapiens, UniProt P32519 1-619); settings: protein: recombinant; tags: N-terminal GST; dsDNA, one strand shown
# ELF1, sequence (P32519 whole entry): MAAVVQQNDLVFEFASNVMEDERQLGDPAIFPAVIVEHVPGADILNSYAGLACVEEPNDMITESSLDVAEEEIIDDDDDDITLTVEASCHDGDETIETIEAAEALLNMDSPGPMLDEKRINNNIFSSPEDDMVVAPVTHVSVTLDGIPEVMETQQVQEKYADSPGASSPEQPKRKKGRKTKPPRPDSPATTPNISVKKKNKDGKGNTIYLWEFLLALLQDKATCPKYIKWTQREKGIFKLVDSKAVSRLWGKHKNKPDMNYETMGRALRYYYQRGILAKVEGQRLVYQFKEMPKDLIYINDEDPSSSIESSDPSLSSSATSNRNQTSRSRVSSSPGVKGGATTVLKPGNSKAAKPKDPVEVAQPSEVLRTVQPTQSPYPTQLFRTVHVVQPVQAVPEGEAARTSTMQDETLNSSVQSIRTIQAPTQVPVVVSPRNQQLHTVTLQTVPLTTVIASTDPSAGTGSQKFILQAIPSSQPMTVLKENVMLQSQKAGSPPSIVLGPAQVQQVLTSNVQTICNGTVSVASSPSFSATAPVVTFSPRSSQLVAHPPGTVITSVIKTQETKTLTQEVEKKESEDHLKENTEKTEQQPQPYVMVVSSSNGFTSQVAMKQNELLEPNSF
# In short: as §1
# EHF = molecular target: T5, EHF (Homo sapiens, UniProt Q9NZC4 1-300); settings: protein: recombinant; tags: N-terminal GST; dsDNA, one strand shown
# T5 sequence: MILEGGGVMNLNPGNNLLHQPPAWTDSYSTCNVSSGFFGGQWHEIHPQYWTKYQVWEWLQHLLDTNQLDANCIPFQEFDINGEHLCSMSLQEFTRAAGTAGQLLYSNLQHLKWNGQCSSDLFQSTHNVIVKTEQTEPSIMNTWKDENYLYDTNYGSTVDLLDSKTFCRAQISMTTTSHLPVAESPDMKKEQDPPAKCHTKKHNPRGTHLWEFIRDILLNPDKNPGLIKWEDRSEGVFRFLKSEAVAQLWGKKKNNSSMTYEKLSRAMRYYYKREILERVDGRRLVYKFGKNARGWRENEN
# In short: as §1
# SPIB = SPIB (Homo sapiens, UniProt Q01892 1-262); settings: protein: recombinant; tags: N-terminal GST; dsDNA, one strand shown
# SPIB, sequence (Q01892 whole entry): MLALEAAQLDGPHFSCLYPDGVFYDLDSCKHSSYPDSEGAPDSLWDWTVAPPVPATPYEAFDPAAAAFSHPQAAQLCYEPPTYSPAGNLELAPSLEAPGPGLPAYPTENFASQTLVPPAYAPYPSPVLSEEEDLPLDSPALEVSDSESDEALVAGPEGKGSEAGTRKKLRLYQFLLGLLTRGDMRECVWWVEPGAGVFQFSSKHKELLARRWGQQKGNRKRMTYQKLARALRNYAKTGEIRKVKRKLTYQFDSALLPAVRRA
# In short: as §1
# ELK3 = molecular target: T6, ELK3 (Homo sapiens, UniProt P41970 1-407); settings: protein: recombinant; tags: N-terminal GST; dsDNA, one strand shown
# T6 sequence: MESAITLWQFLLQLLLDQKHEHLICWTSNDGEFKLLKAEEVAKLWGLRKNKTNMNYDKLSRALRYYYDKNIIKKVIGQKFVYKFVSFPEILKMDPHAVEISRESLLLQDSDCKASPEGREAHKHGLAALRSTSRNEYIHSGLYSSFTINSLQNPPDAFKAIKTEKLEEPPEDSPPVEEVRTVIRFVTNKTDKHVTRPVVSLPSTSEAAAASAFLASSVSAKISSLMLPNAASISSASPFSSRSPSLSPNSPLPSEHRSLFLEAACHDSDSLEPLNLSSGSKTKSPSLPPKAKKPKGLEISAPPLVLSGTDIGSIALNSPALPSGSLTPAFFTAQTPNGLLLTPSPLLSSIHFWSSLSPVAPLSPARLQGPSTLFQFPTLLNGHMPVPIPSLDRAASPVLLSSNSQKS
# In short: as §1
# FEV = molecular target: T7, FEV (Homo sapiens, UniProt Q99581 1-238); settings: protein: recombinant; tags: N-terminal GST; dsDNA, one strand shown
# T7 sequence: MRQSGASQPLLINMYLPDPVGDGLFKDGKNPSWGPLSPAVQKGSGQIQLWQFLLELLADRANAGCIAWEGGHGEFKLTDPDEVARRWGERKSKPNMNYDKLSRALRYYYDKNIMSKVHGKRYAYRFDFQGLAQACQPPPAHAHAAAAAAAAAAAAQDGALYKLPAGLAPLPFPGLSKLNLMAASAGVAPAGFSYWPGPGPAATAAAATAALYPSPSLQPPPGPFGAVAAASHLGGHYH
# In short: as §1
# ETV5 = ETV5 (Homo sapiens, UniProt P41161 1-510); settings: protein: recombinant; tags: N-terminal GST; dsDNA, one strand shown
# ETV5, sequence (P41161 whole entry): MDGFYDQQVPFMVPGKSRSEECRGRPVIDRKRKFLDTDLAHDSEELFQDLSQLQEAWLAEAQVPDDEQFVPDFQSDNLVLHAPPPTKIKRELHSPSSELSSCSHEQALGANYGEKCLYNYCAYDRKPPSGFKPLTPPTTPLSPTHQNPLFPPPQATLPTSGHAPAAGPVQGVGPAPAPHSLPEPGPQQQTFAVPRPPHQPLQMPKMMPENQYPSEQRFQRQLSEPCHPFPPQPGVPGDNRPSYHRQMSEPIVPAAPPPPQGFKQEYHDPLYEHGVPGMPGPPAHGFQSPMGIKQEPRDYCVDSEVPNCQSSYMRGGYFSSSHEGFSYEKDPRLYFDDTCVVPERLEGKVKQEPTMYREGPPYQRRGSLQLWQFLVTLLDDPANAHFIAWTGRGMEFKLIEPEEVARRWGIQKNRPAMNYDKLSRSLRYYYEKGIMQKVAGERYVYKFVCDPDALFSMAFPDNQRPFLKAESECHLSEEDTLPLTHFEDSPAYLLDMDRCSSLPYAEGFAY
# In short: as §1
# HSF1 = HSF1 (Homo sapiens, UniProt Q00613 1-529); settings: protein: recombinant; tags: N-terminal GST; chain copies: 3; dsDNA, one strand shown
# HSF1, sequence (Q00613 whole entry): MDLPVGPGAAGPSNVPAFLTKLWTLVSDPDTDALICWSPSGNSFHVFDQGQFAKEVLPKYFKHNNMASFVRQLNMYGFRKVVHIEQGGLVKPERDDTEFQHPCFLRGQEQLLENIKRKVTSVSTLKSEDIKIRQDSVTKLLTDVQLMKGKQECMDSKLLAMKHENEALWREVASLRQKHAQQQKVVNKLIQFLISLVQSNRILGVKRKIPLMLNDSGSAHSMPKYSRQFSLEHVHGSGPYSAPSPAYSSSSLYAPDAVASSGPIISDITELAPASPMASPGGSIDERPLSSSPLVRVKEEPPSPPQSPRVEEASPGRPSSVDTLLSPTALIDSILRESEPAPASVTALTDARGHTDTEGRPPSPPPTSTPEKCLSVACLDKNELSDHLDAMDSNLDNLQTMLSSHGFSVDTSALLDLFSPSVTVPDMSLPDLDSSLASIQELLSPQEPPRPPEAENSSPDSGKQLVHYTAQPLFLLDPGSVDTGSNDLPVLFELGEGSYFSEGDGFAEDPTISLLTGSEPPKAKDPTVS
# In short: as §1
# SPIC = molecular target: T8, SPIC (Homo sapiens, UniProt Q8N5J4 1-248); settings: protein: recombinant; tags: N-terminal GST; dsDNA, one strand shown
# T8 sequence: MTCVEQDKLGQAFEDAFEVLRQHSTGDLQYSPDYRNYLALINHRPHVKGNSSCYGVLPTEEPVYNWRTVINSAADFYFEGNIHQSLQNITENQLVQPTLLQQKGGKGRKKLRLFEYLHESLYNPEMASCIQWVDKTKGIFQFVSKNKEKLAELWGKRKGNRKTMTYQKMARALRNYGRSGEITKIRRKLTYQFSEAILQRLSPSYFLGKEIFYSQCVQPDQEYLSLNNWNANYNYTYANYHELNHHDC
# In short: as §1
# ELF4 = ELF4 (Homo sapiens, UniProt Q99607 1-663); settings: protein: recombinant; tags: N-terminal GST; dsDNA, one strand shown
# ELF4, sequence (Q99607 whole entry): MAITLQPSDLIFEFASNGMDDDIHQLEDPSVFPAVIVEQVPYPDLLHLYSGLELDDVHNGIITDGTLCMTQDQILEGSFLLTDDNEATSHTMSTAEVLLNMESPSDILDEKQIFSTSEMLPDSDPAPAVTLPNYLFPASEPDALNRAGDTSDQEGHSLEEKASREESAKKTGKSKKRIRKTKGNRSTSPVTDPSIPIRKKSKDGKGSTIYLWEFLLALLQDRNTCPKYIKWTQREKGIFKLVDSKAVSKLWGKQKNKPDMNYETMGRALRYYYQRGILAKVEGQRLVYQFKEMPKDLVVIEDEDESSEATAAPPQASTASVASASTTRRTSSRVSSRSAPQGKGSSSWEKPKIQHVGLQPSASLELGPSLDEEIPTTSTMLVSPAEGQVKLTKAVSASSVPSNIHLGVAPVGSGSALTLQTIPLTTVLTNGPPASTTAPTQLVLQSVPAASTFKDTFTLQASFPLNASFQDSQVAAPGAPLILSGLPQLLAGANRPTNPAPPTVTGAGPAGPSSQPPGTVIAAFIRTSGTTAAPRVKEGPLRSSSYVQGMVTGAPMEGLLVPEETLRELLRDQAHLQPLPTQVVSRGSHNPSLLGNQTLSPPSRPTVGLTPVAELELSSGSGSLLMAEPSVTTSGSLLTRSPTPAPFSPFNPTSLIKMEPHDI
# In short: as §1
# ELK4 = molecular target: T9, ELK4 (Homo sapiens, UniProt P28324-2 1-405); settings: protein: recombinant; tags: N-terminal GST; dsDNA, one strand shown
# T9 sequence: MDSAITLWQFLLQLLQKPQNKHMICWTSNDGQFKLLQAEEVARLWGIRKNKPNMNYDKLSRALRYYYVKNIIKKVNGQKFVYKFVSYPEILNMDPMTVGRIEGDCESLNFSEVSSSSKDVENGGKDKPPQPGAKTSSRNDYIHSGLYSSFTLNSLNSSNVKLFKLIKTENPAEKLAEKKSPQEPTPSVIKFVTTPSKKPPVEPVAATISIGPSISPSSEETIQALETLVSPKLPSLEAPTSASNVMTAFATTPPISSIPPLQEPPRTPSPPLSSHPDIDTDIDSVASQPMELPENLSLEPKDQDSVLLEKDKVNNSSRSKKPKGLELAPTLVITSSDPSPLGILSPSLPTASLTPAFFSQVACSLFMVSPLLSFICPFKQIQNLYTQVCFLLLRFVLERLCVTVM
# In short: as §1
# ETV2 = molecular target: T10, ETV2 (Homo sapiens, UniProt O00321 1-342); settings: protein: recombinant; tags: N-terminal GST; dsDNA, one strand shown
# T10 sequence: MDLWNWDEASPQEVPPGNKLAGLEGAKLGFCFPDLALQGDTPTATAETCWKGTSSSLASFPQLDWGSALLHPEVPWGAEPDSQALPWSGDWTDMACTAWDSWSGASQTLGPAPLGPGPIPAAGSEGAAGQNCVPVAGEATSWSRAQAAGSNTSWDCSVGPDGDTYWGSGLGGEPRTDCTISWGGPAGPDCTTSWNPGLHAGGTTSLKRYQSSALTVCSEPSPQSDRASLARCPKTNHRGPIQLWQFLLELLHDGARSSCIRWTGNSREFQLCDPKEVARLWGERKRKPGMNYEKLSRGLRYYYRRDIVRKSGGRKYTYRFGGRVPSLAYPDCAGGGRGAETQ
# In short: as §1
# ELF3 = molecular target: T11, ELF3 (Homo sapiens, UniProt P78545 1-371); settings: protein: recombinant; tags: N-terminal GST; dsDNA, one strand shown
# T11 sequence: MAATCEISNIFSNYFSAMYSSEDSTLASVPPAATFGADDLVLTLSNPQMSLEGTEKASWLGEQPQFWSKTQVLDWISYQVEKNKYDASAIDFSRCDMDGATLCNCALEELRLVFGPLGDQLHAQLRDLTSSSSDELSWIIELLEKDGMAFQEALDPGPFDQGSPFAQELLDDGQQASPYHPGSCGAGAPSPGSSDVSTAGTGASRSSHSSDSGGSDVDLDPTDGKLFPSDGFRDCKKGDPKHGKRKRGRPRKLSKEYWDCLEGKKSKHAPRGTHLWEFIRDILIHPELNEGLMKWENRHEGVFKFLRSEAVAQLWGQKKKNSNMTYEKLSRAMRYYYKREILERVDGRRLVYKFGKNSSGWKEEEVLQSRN
# In short: as §1
# ETV1 = ETV1 (Homo sapiens, UniProt P50549 1-477); settings: protein: recombinant; tags: N-terminal GST; dsDNA, one strand shown
# ETV1, sequence (P50549 whole entry): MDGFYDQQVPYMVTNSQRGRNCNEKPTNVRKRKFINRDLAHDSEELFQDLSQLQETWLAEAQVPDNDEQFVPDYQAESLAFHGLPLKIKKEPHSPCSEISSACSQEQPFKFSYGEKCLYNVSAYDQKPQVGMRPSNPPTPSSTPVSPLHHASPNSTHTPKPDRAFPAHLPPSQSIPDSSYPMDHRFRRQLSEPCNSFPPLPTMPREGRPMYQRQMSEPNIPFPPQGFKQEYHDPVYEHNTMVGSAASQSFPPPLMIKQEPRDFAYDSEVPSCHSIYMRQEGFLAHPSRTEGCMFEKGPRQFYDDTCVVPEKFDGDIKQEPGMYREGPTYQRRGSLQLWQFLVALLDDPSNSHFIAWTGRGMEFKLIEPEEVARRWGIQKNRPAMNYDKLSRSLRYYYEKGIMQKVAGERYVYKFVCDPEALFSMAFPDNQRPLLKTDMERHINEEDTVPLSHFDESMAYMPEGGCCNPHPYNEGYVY
# In short: as §1
sequence,measurement,setting,value
GATGGT,binding signal,FLI1,"1.25 fold enrichment (6-mer frequency, TF over GST control)"
same,binding signal,ELK1,"1.16 fold enrichment (6-mer frequency, TF over GST control)"
same,binding signal,GABPA,"1.16 fold enrichment (6-mer frequency, TF over GST control)"
same,binding signal,ERG,"1.23 fold enrichment (6-mer frequency, TF over GST control)"
same,binding signal,ELF1,"1.14 fold enrichment (6-mer frequency, TF over GST control)"
same,binding signal,EHF,"1.06 fold enrichment (6-mer frequency, TF over GST control)"
same,binding signal,SPIB,"1.19 fold enrichment (6-mer frequency, TF over GST control)"
same,binding signal,ELK3,"1.17 fold enrichment (6-mer frequency, TF over GST control)"
same,binding signal,FEV,"1.07 fold enrichment (6-mer frequency, TF over GST control)"
same,binding signal,ETV5,"1.16 fold enrichment (6-mer frequency, TF over GST control)"
same,binding signal,HSF1,"1.02 fold enrichment (6-mer frequency, TF over GST control)"
same,binding signal,SPIC,"1.19 fold enrichment (6-mer frequency, TF over GST control)"
same,binding signal,ELF4,"1.11 fold enrichment (6-mer frequency, TF over GST control)"
same,binding signal,ELK4,"1.18 fold enrichment (6-mer frequency, TF over GST control)"
same,binding signal,ETV2,"1.37 fold enrichment (6-mer frequency, TF over GST control)"
same,binding signal,ELF3,"1.19 fold enrichment (6-mer frequency, TF over GST control)"
same,binding signal,ETV1,"1.22 fold enrichment (6-mer frequency, TF over GST control)"
